Results filed as inconclusive are left out. Calls of active or inactive are those of the source. Calls come from the whole dose curve; as a rule, active = well fitted curve in the direction sought with a large enough effect; inconclusive = small, poorly fitted or top-dose-only effect, or another doubt; inactive = no such curve, though single readings can be large; an effect the other way counts as inactive or inconclusive.
Note: 0% is about no effect.

The first assay deals with Galactokinase (Homo sapiens) (UniProt P51570). As to the kind of experiment: qHTS Validation Assay for Inhibitors of Human Galactokinase (GALK) (AID 493189). The conditions noted are these: purified human GALK enzyme activity, qHTS 7-point titration; series mostly up to 57.5 µM; activity change, negative = inhibition: at the top concentration. The method, boiled down: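 GALK (5 nM) with 35 uM ATP and 100 uM galactose in HEPES pH 8.0 with MgCl2, NaCl, DTT and BSA. Reaction ran 1 h at room temperature. Residual ATP read by Kinase-Glo Plus luminescence.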
Chain of Galactokinase (Homo sapiens) (P51570 whole entry, looked up): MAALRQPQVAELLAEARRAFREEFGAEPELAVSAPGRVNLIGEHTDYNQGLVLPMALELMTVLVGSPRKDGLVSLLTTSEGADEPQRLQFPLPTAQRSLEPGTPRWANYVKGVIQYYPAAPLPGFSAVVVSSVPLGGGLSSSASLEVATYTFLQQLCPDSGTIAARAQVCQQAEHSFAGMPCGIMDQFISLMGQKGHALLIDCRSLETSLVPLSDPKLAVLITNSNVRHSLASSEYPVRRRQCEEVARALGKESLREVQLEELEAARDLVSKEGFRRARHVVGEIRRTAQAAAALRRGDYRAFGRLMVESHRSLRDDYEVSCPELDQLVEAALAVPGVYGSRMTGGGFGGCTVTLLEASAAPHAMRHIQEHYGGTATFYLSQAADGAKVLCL
(qHTS replaces the single test concentration by a dilution series.)
On to `O=C(O)CCC(=O)N1CCCC1C(=O)O` (stereo unspecified), for which the “activity change, negative = inhibition” value is -1.41% (inactive).
Still for that read-out and setting: as for `C=C(C)C1CC=C(C(=O)O)CC1` (stereo unspecified), the figure is -10.1% (inactive); as for `NCC(O)C1CCCCCCC1` (stereo unspecified), -0.211% (inactive); as for `NC(=O)CNCCC(c1ccccc1)c1ccccc1`, 2.3% (inactive).
Same read-out and setting: as for `COc1ccccc1N1CCN(CCCNc2c(C)c(=O)n(C)c(=O)n2C)CC1`, the figure is -0.58% (inactive); as for `C[C@@]1(C2CCCC2)Cc2cc(OCC(=O)O)c(Cl)c(Cl)c2C1=O`, -0.273% (inactive); as for `N[C@@H](CS(=O)O)C(=O)O`, 2.25% (inactive).
Turning to `COC(=O)C(C)(N)Cc1ccc(O)cc1` (stereo unspecified), the “activity change, negative = inhibition” value is -0.299% (inactive).
On the same count and under the same terms, as for `O=C(O)/C(=C/c1c(C(=O)O)[nH]c2cc(Cl)cc(Cl)c12)c1ccccc1`, the figure is -2.09% (inactive); as for `Cn1c(=O)[nH]c2ncn(C)c2c1=O`, -0.0804% (inactive); as for `CCCCCCCCCCCCCCCCCCOC[C@H](COP(=O)([O-])OCC[N+](C)(C)C)OC`, 1.69% (inactive).
The same measure, in the same setting: as for `O=C(O)/C=C/c1ccc(O)c(O)c1`, the figure is 0.386% (inactive); as for `N[C@@H](Cc1ccc(O)c(I)c1)C(=O)O`, 2.01% (inactive); as for `NC(=O)c1cc[n+](CC2=C(C(=O)O)N3C(=O)[C@@H](NC(=O)[C@@H](c4ccccc4)S(=O)(=O)[O-])[C@H]3SC2)cc1`, 2.08% (inactive).
Still for that read-out and setting: as for `O=[N+]([O-])c1cccc2cn[nH]c12`, the figure is 3.55% (inactive); as for `c1ccc2nc(C3=NCCN3)ccc2c1`, 2.33% (inactive); as for `COc1ccccc1N1CCN(CCCCNC(=O)c2ccc3ccccc3c2)CC1`, -3.35% (inactive).
Consider `O=c1onc2n1-c1cc(Br)ccc1OC2`, for which the “activity change, negative = inhibition” value was -3.83% (inactive).
As to `CC(C)NC[C@H](O)COc1ccc(CC(N)=O)cc1`, the Potency entry was “inactive”.
As for `NC(N)=NC(N)=Nc1ccccc1`, the “activity change, negative = inhibition” value was -2.96% (inactive).
As for `C#CCn1c(=O)c2c(ncn2C)n(C)c1=O`, the “activity change, negative = inhibition” value was 2.74% (inactive).
Same read-out and setting: as for `O=C(OCCN1CCOCC1)C1(c2ccccc2)CCCCC1`, the figure is -1.71% (inactive).
Turning to `CO/N=C(\C(=O)N[C@@H]1C(=O)N2C(C(=O)O)=C(CSc3nc(=O)c(O)nn3C)CSC12)c1csc(N)n1` (stereo partly specified), the “activity change, negative = inhibition” value was 0.506% (inactive).
As to `Nc1ccc(-c2nc3ccc(-c4nc5ccc(N)cc5[nH]4)cc3[nH]2)cc1`, the “activity change, negative = inhibition” value was -0.142% (inactive).
On the same count and under the same terms, as for `CCC(=O)N1CCN(C(=O)c2ccccc2)CC1`, the figure is 1.15% (inactive).
`Nc1ccc(N2C(=O)c3ccccc3C2=O)c(Cl)c1`: the “activity change, negative = inhibition” value was 3.06% (inactive).
As to `NC(N)=N[C@@H](CCC(=O)O)C(=O)O`, the “activity change, negative = inhibition” value was 4.02% (inactive).
Turning to `CC1CCN(CC[C@H]2CCCN2S(=O)(=O)c2cccc(O)c2)CC1`, the “activity change, negative = inhibition” value is -8.82% (inactive).
The same measure, in the same setting: as for `Cc1nc(N=Nc2ccc(S(=O)(=O)O)cc2S(=O)(=O)O)c(COP(=O)(O)O)c(C=O)c1O`, the figure is -3.09% (inactive).
On the same count and under the same terms, as for `CC(C)Cn1c(=O)n(C)c(=O)c2[nH]cnc21`, the figure is -4.98% (inactive); as for `NCCCNCCCCNCCCN`, 4.16% (inactive).
Still for that read-out and setting: as for `CCCCCCCCCC[Si](C)(C)CCC(=O)NC(Cc1ccc(C)cc1)c1ccccc1` (stereo unspecified), the figure is 3.54% (inactive).
As for `CNc1ncnc2c1ncn2[C@H]1C[C@H](OP(=O)(O)O)[C@@H](COP(=O)(O)O)O1`, the “activity change, negative = inhibition” value is 2.55% (inactive).
Still for that read-out and setting: to `NCCS(=O)O` belongs -3.13% (inactive); to `N=C(N)SCCN`, -3.11% (inactive).
Consider `NC1(C(=O)O)CC1`, for which the “activity change, negative = inhibition” value is 2.16% (inactive).
Still for that read-out and setting: as for `O=C(O)c1cc(=O)cc(C(=O)O)[nH]1`, the figure is 4.7% (inactive); as for `c1ccc(C2CN3CCSC3=N2)cc1` (stereo unspecified), 0.484% (inactive).

Test system in the next assay: not listed separately
As to the kind of experiment: Validation screen for small molecules that induce DNA re-replication in SW480 colon adenocarcinoma cells (AID 504364). The conditions noted are these: DNA re-replication phenotype (high-content imaging); series mostly up to 46.1 µM; activity (re-replication induction): at the top concentration. The method, boiled down:
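SW480 cells (250/well) exposed 48 h at 37 C, 5% CO2, then Hoechst-stained 40 min. Nuclear DNA content imaged by fluorescence scanning (405 nm excitation, 500-530 nm emission); re-replication scored as increased nuclei with elevated intensity.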
Consider `O=C(O)CCC(=O)N1CCCC1C(=O)O` (stereo unspecified), for which the “activity (re-replication induction)” value is 2.19% (inactive).
On to `C=C(C)C1CC=C(C(=O)O)CC1` (stereo unspecified), for which the “activity (re-replication induction)” value is -1.83% (inactive).
Still for that read-out and setting: to `NCC(O)C1CCCCCCC1` (stereo unspecified) belongs 7.7% (inactive); to `NC(=O)CNCCC(c1ccccc1)c1ccccc1`, -4.17% (inactive).
Same read-out and setting: as for `COc1ccccc1N1CCN(CCCNc2c(C)c(=O)n(C)c(=O)n2C)CC1`, the figure is 2.2% (inactive); as for `C[C@@]1(C2CCCC2)Cc2cc(OCC(=O)O)c(Cl)c(Cl)c2C1=O`, -4.28% (inactive); as for `N[C@@H](CS(=O)O)C(=O)O`, -4.3% (inactive).
On the same count and under the same terms, to `COC(=O)C(C)(N)Cc1ccc(O)cc1` (stereo unspecified) belongs -7.64% (inactive); to `O=C(O)/C(=C/c1c(C(=O)O)[nH]c2cc(Cl)cc(Cl)c12)c1ccccc1`, 0.778% (inactive); to `Cn1c(=O)[nH]c2ncn(C)c2c1=O`, -4.74% (inactive).
Turning to `CCCCCCCCCCCCCCCCCCOC[C@H](COP(=O)([O-])OCC[N+](C)(C)C)OC`, the “activity (re-replication induction)” value was 11.6% (inactive).
On the same count and under the same terms, as for `O=C(O)/C=C/c1ccc(O)c(O)c1`, the figure is -9.96% (inactive).
For `N[C@@H](Cc1ccc(O)c(I)c1)C(=O)O`, the “activity (re-replication induction)” value was -15.4% (inactive).
Still for that read-out and setting: as for `NC(=O)c1cc[n+](CC2=C(C(=O)O)N3C(=O)[C@@H](NC(=O)[C@@H](c4ccccc4)S(=O)(=O)[O-])[C@H]3SC2)cc1`, the figure is -2.93% (inactive).
On the same count and under the same terms, to `O=[N+]([O-])c1cccc2cn[nH]c12` belongs -2.45% (inactive); to `c1ccc2nc(C3=NCCN3)ccc2c1`, -0.767% (inactive); to `COc1ccccc1N1CCN(CCCCNC(=O)c2ccc3ccccc3c2)CC1`, 21.7% (inactive).
Same read-out and setting: to `O=c1onc2n1-c1cc(Br)ccc1OC2` belongs 5.69% (inactive).
Take `CC(C)NC[C@H](O)COc1ccc(CC(N)=O)cc1`: the Potency entry is “inactive”.
As to `NC(N)=NC(N)=Nc1ccccc1`, the “activity (re-replication induction)” value is -6.61% (inactive).
Turning to `C#CCn1c(=O)c2c(ncn2C)n(C)c1=O`, the “activity (re-replication induction)” value is 0.831% (inactive).
The same measure, in the same setting: to `O=C(OCCN1CCOCC1)C1(c2ccccc2)CCCCC1` belongs 5.88% (inactive); to `CO/N=C(\C(=O)N[C@@H]1C(=O)N2C(C(=O)O)=C(CSc3nc(=O)c(O)nn3C)CSC12)c1csc(N)n1` (stereo partly specified), -0.519% (inactive); to `Nc1ccc(-c2nc3ccc(-c4nc5ccc(N)cc5[nH]4)cc3[nH]2)cc1`, -10.5% (inactive).
On the same count and under the same terms, as for `CCC(=O)N1CCN(C(=O)c2ccccc2)CC1`, the figure is -6.13% (inactive); as for `Nc1ccc(N2C(=O)c3ccccc3C2=O)c(Cl)c1`, -8.38% (inactive); as for `NC(N)=N[C@@H](CCC(=O)O)C(=O)O`, -8.5% (inactive).
Same read-out and setting: as for `CC1CCN(CC[C@H]2CCCN2S(=O)(=O)c2cccc(O)c2)CC1`, the figure is -1.52% (inactive); as for `Cc1nc(N=Nc2ccc(S(=O)(=O)O)cc2S(=O)(=O)O)c(COP(=O)(O)O)c(C=O)c1O`, -0.485% (inactive); as for `CC(C)Cn1c(=O)n(C)c(=O)c2[nH]cnc21`, -0.519% (inactive).
For `NCCCNCCCCNCCCN`, the “activity (re-replication induction)” value was -7.32% (inactive).
Same read-out and setting: as for `CCCCCCCCCC[Si](C)(C)CCC(=O)NC(Cc1ccc(C)cc1)c1ccccc1` (stereo unspecified), the figure is 11.9% (inactive); as for `CNc1ncnc2c1ncn2[C@H]1C[C@H](OP(=O)(O)O)[C@@H](COP(=O)(O)O)O1`, 3.02% (inactive); as for `NCCS(=O)O`, -11% (inactive).
On the same count and under the same terms, as for `N=C(N)SCCN`, the figure is 0.321% (inactive); as for `NC1(C(=O)O)CC1`, -0.533% (inactive).
On the same count and under the same terms, as for `O=C(O)c1cc(=O)cc(C(=O)O)[nH]1`, the figure is -14.1% (inactive).
Take `c1ccc(C2CN3CCSC3=N2)cc1` (stereo unspecified): the “activity (re-replication induction)” value was -5.82% (inactive).
